Assay outcomes as filed in PubChem.
Rows were chosen to be rich in hits. Some 2% of all compounds tested hit in one or more screens of this group.
Ins promoter up – insulin promoter activators in MIN6 cells, imaging, high-content screening, mouse beta cells; MIN6 insulin promoter-GFP reporter; active compounds read high; z-score at 5 µM; hit rate 0.3% among 190,000;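 active = z-score above 3 at 5 µM with at least 500 cells counted in the well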
INS promoter inh – inhibitors of insulin promoter-driven GFP, primary screen, imaging, TRM-6 cells (human fetal islet line), eGFP reporter, cell count; reporter expression induced with tamoxifen; hit rate 0.9% among 130,000; inhibition, % at 2 µM; AID 1273, 2008;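 active = inhibition above the mean plus 3 SD, with well images judged a real hit on visual review, cut at about 60% in these data, passing the limit was not always enough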
eIF4E 4G PPI – eIF4E–eIF4G protein interaction inhibitors, primary screen, biochemical, uHTS, TR-FRET, eIF4GI fragment; Eukaryotic translation initiation factor 4E (Mus musculus) + Eukaryotic translation …; AID 782, 2007; inhibition, % at 21.7 µM; hit rate 0.37% among 220,000; TR-FRET eIF4E-eIF4GI(517-606) binding, 2 h;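 active = inhibition above about 30%, limit read from the data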;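 note: 0% = full FRET control wells and 100% = background wells lacking eIF4GI fragment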
PERK inh – block of dimerizer-induced PERK translation repression, primary screen, PERK inhibitor project, CHO PERK-DD cells, SEAP luminescence, HTS. Eukaryotic translation initiation factor 2-alpha kinase 3 (Homo sapiens), Q9NZJ5. CHO PERK-DD fusion, SEAP luminescence translation reporter. inhibition, % at 5.6 µM. hit rate 0.17% among 220,000. AID 1416, 2008;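 active = inhibition above the mean inhibition of all tested compounds plus 3 SD, set separately per screening campaign, cut at about 2.9% in these data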;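 note: PERK kinase domain activated by AP20187 dimerizer at 100 nM; 0% = DMSO with dimerizer and 100% = rapamycin at 8.4 µM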
Target sequence (Q9NZJ5 whole entry, looked up, the tested form may be a part): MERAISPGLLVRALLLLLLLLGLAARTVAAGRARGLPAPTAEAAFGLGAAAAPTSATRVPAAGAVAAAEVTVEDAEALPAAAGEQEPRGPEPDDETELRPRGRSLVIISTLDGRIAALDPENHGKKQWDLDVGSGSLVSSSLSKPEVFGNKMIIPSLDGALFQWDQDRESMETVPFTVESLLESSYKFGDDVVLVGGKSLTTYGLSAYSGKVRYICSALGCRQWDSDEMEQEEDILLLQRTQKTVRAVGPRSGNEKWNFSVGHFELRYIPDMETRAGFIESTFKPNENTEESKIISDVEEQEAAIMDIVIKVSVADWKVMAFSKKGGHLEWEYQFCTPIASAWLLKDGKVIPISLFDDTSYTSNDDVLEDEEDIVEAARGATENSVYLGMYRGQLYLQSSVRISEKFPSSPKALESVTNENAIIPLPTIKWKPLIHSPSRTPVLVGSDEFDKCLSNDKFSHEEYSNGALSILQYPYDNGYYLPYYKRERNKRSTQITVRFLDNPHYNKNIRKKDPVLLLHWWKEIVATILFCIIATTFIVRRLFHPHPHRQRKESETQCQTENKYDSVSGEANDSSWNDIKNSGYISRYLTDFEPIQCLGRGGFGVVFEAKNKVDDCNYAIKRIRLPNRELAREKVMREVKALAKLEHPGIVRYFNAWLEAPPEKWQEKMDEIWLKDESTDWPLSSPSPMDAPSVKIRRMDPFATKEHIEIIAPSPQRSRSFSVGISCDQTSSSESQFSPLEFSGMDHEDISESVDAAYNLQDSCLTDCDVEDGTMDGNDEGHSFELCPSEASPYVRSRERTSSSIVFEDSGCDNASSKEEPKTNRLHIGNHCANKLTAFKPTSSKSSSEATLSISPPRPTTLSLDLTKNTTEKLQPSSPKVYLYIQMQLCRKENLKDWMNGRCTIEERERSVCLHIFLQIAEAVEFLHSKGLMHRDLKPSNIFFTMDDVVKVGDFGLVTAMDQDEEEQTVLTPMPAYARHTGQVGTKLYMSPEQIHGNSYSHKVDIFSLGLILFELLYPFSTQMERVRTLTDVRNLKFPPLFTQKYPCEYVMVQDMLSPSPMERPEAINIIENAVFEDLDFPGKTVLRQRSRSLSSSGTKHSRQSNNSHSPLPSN
Autophagy HCS – autophagy modulators in MEF cells, primary screen, imaging, high-content, MEF GFP-LC3 | MEF GFP-LC3 puncta imaging; test concentration mostly 10 µM | calls only at 10 µM (by protocol) | hit rate 0.98% among 190,000 | AID 463193, 2010;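 active = percentage of spot-positive cells more than 3 SD above its plate mean, without a fluorescence outlier flag or 80% toxicity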;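 note: spot-positive cell cutoff set from DMSO-treated cells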
An asterisk follows results filed as active; i = inactive; ? = inconclusive; nt = no result given; + = active, no number.

SMILES | Ins promoter up | INS promoter inh | eIF4E 4G PPI | PERK inh | Autophagy HCS
C=CCNC(=O)CSc1nc2cc(C(=O)OCC)ccc2n1CC | 2.44 | -18.8 | 4.4 | -0.6 | i
Cc1ccccc1C(=O)OCc1cnc(Cl)s1 | 0.11 | nt | 3.9 | 0.8 | i
COc1ccc(C(=O)Nc2cc(C)c3c(=O)oc4ccccc4c3n2)cc1 | 0.39 | nt | 3.4 | 1.4 | i
O=C(CC1SC2=NCCN2C1=O)Nc1ccc(Cl)cc1 (centres undefined) | -0.88 | 76.9* | 4.5 | 1.0 | +
Cc1cc(C)c(S(=O)(=O)Nc2cccc(/C=C/C(=O)O)c2)c(C)c1 | -0.24 | 20.7 | -4.9 | 1.4 | i
CCC(=O)Nc1ccc(S(=O)(=O)Nc2cc(C)on2)cc1 | nt | 41.4 | 3.5 | 0.6 | i
CCOC(=O)CSc1nc(C)c2ccccc2n1 | -0.09 | 78.6* | -2.2 | 0.2 | i
O=C1c2ccccc2C(=O)N1CCCCSc1nc2ccccc2c(=O)n1CCCN1CCOCC1 | 0.36 | nt | -2.5 | -0.7 | i
CSc1ccc(CN2CCC(CO)(Cc3ccc(Cl)cc3)CC2)cc1 | nt | nt | -2.2 | -0.7 | +
COc1ccc(-n2cccc2/C=C2\C(=N)N3N=C(c4ccco4)SC3=NC2=O)cc1 | -0.41 | -25.0 | 45.8* | 0.5 | i
COCCCn1cnc2c(c1=O)c1nc3ccccc3nc1n2CCc1ccccc1 | -1.08 | nt | nt | -0.3 | i
Cc1cc2ccccn2c1C(=O)c1ccc([N+](=O)[O-])o1 | 0.05 | -63.6 | 0.6 | -0.3 | +
CC1(C)Cc2c(ccc3ccccc23)C(c2cc3ccccc3oc2=O)=N1 | 4.19* | 17.1 | -5.8 | -0.1 | i
CCNCC(O)COCC(O)CNCC (centres undefined) | 0.27 | 27.3 | 46.0* | 1.5 | i
Cc1ccc(NC(=O)Cn2c(=O)oc3ccccc32)cc1 | 0.32 | nt | -0.5 | 0.9 | i
CCCCn1c(CN2CCN(c3cccc(Cl)c3)CC2)nc2c1c(=O)[nH]c(=O)n2C | -0.35 | -43.8 | 5.2 | 0.0 | +
CC(c1nc2ccccc2o1)N1C(=O)c2ccccc2C1=O (centres undefined) | nt | 61.9 | -3.5 | -0.2 | i
O=C1OC2CC3CC1CC(O)(C3)C2 (centres undefined) | nt | 85.7* | -2.2 | 0.9 | i
Cc1cc(NS(=O)(=O)c2ccc(NC(=O)c3ccco3)cc2)nc(C)n1 | -0.84 | 32.4 | 5.3 | 0.7 | i
Cc1ccc2c(c1C)NC(C)CC2C (centres undefined) | -0.5 | 0.0 | -5.0 | 3.4* | i
CC(C)c1ccc(NC(=O)NC2CCN(CC(=O)Nc3cccc4ccccc34)CC2)cc1 | 0.79 | 5.4 | 5.8 | -0.6 | +
Clc1ccc2c(N/N=C/c3ccccc3Br)ccnc2c1 | 0.2 | ? | 5.5 | 0.0 | i
Cc1cc(=O)n(C)c(=O)n1CCCCCCOc1cccc([N+](=O)[O-])c1 | -0.09 | -20.7 | 3.4 | -0.2 | i
COc1ccc(CN2C(=O)/C(=C/c3ccc(-c4ccc(Cl)c(C(=O)O)c4)o3)SC2=S)cc1 | nt | 0.0 | 65.1* | -0.1 | i
Cc1ccccc1-n1c(C)cc(/C=N/Nc2ccc([N+](=O)[O-])cn2)c1C | 0.2 | -61.1 | -0.3 | -0.3 | +
SMILES | Ins promoter up | INS promoter inh | eIF4E 4G PPI | PERK inh | Autophagy HCS
CN(CC(=O)N1CCCC1)S(=O)(=O)c1ccc2ccccc2c1 | 0.35 | 0.0 | 0.2 | 0.3 | i
COc1ccc2nc(N/C(N)=N/C(=S)Nc3c(C)cccc3C)nc(C)c2c1 | -0.21 | nt | -2.3 | 1.7 | +
Cc1cccc(NC(=O)CSc2nncn2-c2ccccn2)c1 | 1.24 | -3.7 | -0.5 | 1.8 | i
CC1CCCC(C)N1C(=O)CSc1nnc(-c2cccs2)o1 (centres undefined) | 3.46* | -2.6 | 1.8 | -0.4 | i
Cc1ccc(-c2cc(N)n(-c3ccc(C)cc3)n2)cc1 | -0.33 | nt | 2.0 | 0.2 | i
CCN1CCN(S(=O)(=O)c2cc(OC)ccc2OC)CC1 | -0.35 | -4.8 | -6.5 | 0.5 | i
O=C(O)CCc1nnc(SCC(=O)Nc2cccc(C(F)(F)F)c2)[nH]c1=O | -0.62 | -107.7 | 1.3 | 0.5 | i
